Screening data (PubChem)
USP2a inh: blocks human ubiquitin-specific protease USP2a; AID 463254; Potency, µM (top dose mostly 38.3 µM), without a hit: at the top dose activity change, negative = inhibition, hits mostly inhibitors; USP2 core, Ub-CHOP2 coupled fluorogenic reporter, 485/531; O75604; actives 0.01% (n = 330,000);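 further: potency means the concentration at half of the fitted maximal effect; plate controls were DMSO wells for no effect and full inhibition by NEM control for full effect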
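USP2 core (10nM final) preincubated 30min RT with compound in 20mM Tris-HCl pH 8.0, 2mM CaCl2, 2mM beta-mercaptoethanol, 0.05% CHAPS; 25nM Ub-CHOP2 plus 25nM reporter substrate added, fluorescence (Ex485/Em531) read after 60min.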
WRN helicase inh: blocks human WRN helicase; Q14191; actives 0.46% (n = 360,000); AID 651768; Potency, µM (top dose mostly 114 µM), without a hit: at the top dose activity change, negative = inhibition, usual class: inhibitors; WRN helicase unwinding, fluorescent forked duplex, kinetic; further: potency means the concentration at half of the fitted maximal effect; nearly all actives have a fitted effect of over 55% in size
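Fluorescence dequenching readout, ex 525 nm/em 598 nm, kinetic mode: forked duplex DNA (100 nM final) with adjacent fluorophore and quencher unwound by WRN (20 nM final) with 2 mM ATP. Compound preincubation 15 min, room temperature.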
USP1-UAF1 inh: USP1/UAF1 (human) deubiquitinase inhibition; actives 0.23% (n = 390,000); Potency, µM (doses to about 57.1 µM), for inactives: at the highest dose activity change, negative = inhibition, usual class: inhibitors; O94782; recombinant USP1/UAF1, Ub-Rhodamine cleavage fluorescence; further: potency means the concentration at half of the fitted maximal effect; nearly all actives have a fitted effect of over 60% in size
Target sequence (O94782 whole entry, looked up): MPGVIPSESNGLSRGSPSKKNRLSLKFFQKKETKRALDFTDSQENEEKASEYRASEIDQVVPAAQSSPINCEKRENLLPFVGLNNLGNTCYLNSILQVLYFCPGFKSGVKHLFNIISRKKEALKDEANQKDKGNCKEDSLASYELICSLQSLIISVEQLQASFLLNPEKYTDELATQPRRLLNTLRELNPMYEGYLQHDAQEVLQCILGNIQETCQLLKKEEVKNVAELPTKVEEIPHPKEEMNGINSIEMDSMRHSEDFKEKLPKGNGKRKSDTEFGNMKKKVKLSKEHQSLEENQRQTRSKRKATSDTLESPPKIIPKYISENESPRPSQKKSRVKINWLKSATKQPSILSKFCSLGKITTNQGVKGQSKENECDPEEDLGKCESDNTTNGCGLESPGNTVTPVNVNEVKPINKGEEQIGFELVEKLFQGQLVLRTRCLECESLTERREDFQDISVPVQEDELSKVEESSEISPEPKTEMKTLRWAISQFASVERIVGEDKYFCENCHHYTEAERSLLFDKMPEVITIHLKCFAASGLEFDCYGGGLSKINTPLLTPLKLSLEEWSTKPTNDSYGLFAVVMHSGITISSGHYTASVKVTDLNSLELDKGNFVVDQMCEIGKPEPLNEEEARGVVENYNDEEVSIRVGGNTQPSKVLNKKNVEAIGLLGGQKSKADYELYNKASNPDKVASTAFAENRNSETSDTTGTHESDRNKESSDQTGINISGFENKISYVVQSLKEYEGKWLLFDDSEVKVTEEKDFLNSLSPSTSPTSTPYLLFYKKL
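Step one: compound is pinned into 1nM USP1/UAF1 in HEPES pH 7.8 buffer with TCEP. Step two: 15 min room-temperature incubation. Step three: Ub-Rho (150nM final) starts cleavage, tracked by fluorescence over six one-minute reads.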
PLK1 PBD inh: PLK1 (human) polo-box domain binding inhibition. P53350. Plk1 PBD binding of FITC phosphopeptide, fluorescence polarization. Potency, µM, inactives show max response, negative = inhibition, actives largely listed as inhibitors. actives 2.8% (n = 360,000). AID 720504; further: potency means the concentration at half of the fitted maximal effect; series mostly up to about 57 µM; nearly all actives have a fitted effect of over 65% in size
PI5P4K alpha inh: PI5P4K alpha (human) kinase inhibition. PI5P4Kalpha enzyme, ADP-Glo luminescence, 60 min; stronger effect = lower value. max response, %. actives 1.2% (n = 330,000). AID 652105; active means max response of -50% or lower; inconclusive means between -30% and -50%; inactive means -30% or higher; further: value at the top dose of about 77 µM
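qHTS, 1536-well: enzyme/substrate mix, compound by pin tool, 5 microM ATP final; RT 60 min; ADP-Glo reagents 1 (45 min) then 2 (30 min); luminescence.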
Starred values were filed as active, the others as inactive; ? = inconclusive; nt = not tested or not shown; [ ] = another dose, or the depositor's remark. A selection: hits, their analogues and other compounds. The true share with any hit is near 3.3%. Unless noted, the call rests on the fitted dose curve; in most records, active means well fitted curve in the direction sought with a large enough effect; inconclusive means small, poorly fitted or top-dose-only effect, or another doubt; inactive means no such curve, though single readings can be large; an effect the other way counts as inactive or inconclusive. Unless noted, on the % scale 0 is the no-effect control and ±100 the full control effect.

SMILES	USP2a inh	WRN helicase inh	USP1-UAF1 inh	PLK1 PBD inh	PI5P4K alpha inh
CCc1ccccc1NC(=O)C1CCN(c2nn3c(=O)cc(C)nc3s2)CC1	nt	nt	-11%	nt	nt
Clc1ccc(-c2ccn[nH]2)cc1	-6%	-5%	-13%	-8%	-4
CSc1ccc(CNC(=O)C(C)n2nc(C)c3c(C)n(-c4ccccc4)nc3c2=O)cc1 (stereo unspecified)	2%	-3%	-21%	21µM*	-9
O=C(Nc1ccc(S(=O)(=O)Nc2cnc3ccccc3n2)cc1)c1cc(F)c(F)cc1Cl	-1%	-5%	-17%	30µM*	-20
CCOC(=O)CSc1nnc(NC(=O)CN2CCCCC2)s1	5%	3%	-27%	27µM*	-17
CCOC(=O)C1CCCN(C(=O)c2ccc3c(c2)N(Cc2ccc(Cl)cc2)C(=O)c2ccccc2S3=O)C1 (stereo unspecified)	nt	nt	-21%	nt	nt
O=C1NC(=S)SC1=Cc1ccccc1C(=O)O	nt	-9%	nt	-17%	-78*
COc1cc(/C=N/NC(=O)Cn2cnc3c2c(=O)n(C)c(=O)n3C)cc(OC)c1OC	3%	-19%	-9%	3%	-3
S=C(c1ccc(-c2cccc(Cl)c2)o1)N1CCOCC1	1%	-3%	-22%	19µM*	nt
COc1ccc(C(=O)NCc2nnc(SCC(=O)Nc3ccccc3)n2-c2ccccc2)cc1	nt	nt	1%	nt	nt
Cc1ccc2nc(Cl)c3cc(C(=O)N(C)C4CCCCC4)sc3c2c1	nt	nt	6%	nt	nt
Cc1ccc(N2C(S)=C(C#N)C(=O)NC2c2cccs2)cc1 (stereo unspecified)	0%	0%	-12%	27µM*	-14
Nc1ccc(O)c2c1C(=O)c1ccccc1C2=O	4%	32µM*	-22%	?	-97*
Cc1nc2ccccc2c(C)c1C(=O)c1ccccc1	-1%	-4%[57.1 µM]	-16%	24µM*	-13
CC(/C=N/NC(=O)Cc1cccs1)=C\c1ccco1	2%	-13%	-21%	-10%	-16
COc1c(Br)cc(Br)cc1/C=N/n1c(C)nnc1C	-3%	-13%	-17%	27µM*	-6
C=CCOC(=O)C1=C(C)N=c2s/c(=C3\C(=O)N(CC(=O)O)c4ccccc43)c(=O)n2C1c1ccc(OC)cc1 (stereo unspecified)	1%	3%	-15%	38µM*	-29
COc1ccc(/C=N/Nc2nc(=O)[nH]nc2C)cc1[N+](=O)[O-]	4%	-10%	15%	-8%	6
CC(=O)c1sc(N/N=C/c2cccc(O)c2)nc1C	5%	-1%	-14%	-5%	?
O=C(O)c1cccc(S(=O)(=O)Nc2ccc(O)c(Sc3nc4ccccc4s3)c2)c1	-1%	-23%	-6%	21µM*	-28
CN(C(=O)CC1C(=O)NCCN1Cc1ccccc1F)C1CCOCC1 (stereo unspecified)	0%	-25%	1%	-6%	3
Cc1cccc(CNC(=O)Cn2ccc3cc(S(=O)(=O)N4CCC(C)CC4)ccc32)c1	nt	nt	5%	nt	nt
CCCCSCCCNC(=O)CN1C(=O)COc2ccc(S(=O)(=O)N3CCCC3)cc21	nt	nt	-20%	nt	nt
COc1cccc(N=Nc2c(=O)[nH]n3c(=O)c4c([nH]c23)CCC4)c1	1%	?	?	30µM*	?
CCN1CCN(CC(O)COCC2COc3ccccc3O2)CC1 (stereo unspecified)	3%	?	-10%	-2%	-7
SMILES	USP2a inh	WRN helicase inh	USP1-UAF1 inh	PLK1 PBD inh	PI5P4K alpha inh
S=C1Cc2ccccc2N1	2%	6%	28µM*	12µM*	-64*
CCO/C=C1/C(=O)N(c2ccc(OC)cc2)C(=O)c2ccccc21	0%	-15%	?	17µM*	1
O=[N+]([O-])c1ccc(O)c(/C=N/NC(=S)Nc2ccc(Cl)cc2Cl)c1	-2%	3%[11.6 µM]	-1%	?	-66*
Cc1cc(C(C2C(=O)CC(C)(C)CC2=O)C2C(=O)CC(C)(C)CC2=O)cc(C)c1OC(F)F	2%	3%[11.6 µM]	-15%	5.3µM*	-19
COc1ccc(-n2c(SCC(=O)C(C)(C)C)nc3c(sc(=S)n3-c3ccccc3)c2=O)c(OC)c1	-17%	-16%	-11%	3.8µM*	-13
Cn1c(-c2sc3cc(C(F)(F)F)cnc3c2-c2cccnc2)n[nH]c1=S	0%	5%	-12%	24µM*	-16
Cc1ccn2c(c1)nc(=S)n2C(=O)c1ccccc1	0%	-9%	-21%	21µM*	-14
COC(=O)CSc1nc(SC)nc2c1sc1nc(-c3ccco3)c3c(c12)CC(C)(C)OC3	nt	3%	0%	-11%	-7
O=C(NCc1ccco1)c1ccc(Cn2c(SCc3ccc(F)cc3)nc3cccnc32)cc1	nt	nt	-2%	nt	nt
Cn1c(NN)nc2c1c(=O)n(Cc1ccccc1)c(=O)n2C	8%	-6%	-24%	-22%	-58*
O=c1c(C(c2ccc(Br)cc2)c2c(O)nc3n(c2=O)CCS3)c(O)nc2n1CCS2	13%	?	-19%	15µM*	-21
S=c1[nH]nc(C2CCCCC2)n1/N=C/c1c(Cl)cccc1Cl	-2%	-4%[57.1 µM]	-5%	30µM*	-4
Cc1cccc[n+]1CC(=O)c1ccc([N+](=O)[O-])cc1	nt	1%[57.1 µM]	-26%	7%	-3
COc1cc(CNC(=O)c2sc3ncccc3c2-n2cccc2)cc(OC)c1OC	nt	nt	-20%	nt	nt
O=C(O)c1ccccc1NS(=O)(=O)c1ccc2c3c(cccc13)C(=O)N2	-1%	-29%	-11%	-18%	nt
O=C(O)C(=O)/C(=C\c1cccc2ccccc12)c1ccc2ccccc2n1	3%	-11%[57.1 µM]	-10%	67µM*	-5
N#Cc1cccc(NC(=O)C2CCN(c3cnccn3)CC2)c1	nt	nt	-8%	nt	nt
CCN(CC)S(=O)(=O)c1ccc2c(c1)N(CC(=O)NCCCN1CCN(c3cc(C)ccc3C)CC1)C(=O)CO2	nt	nt	-13%	nt	nt
CC(=O)c1ccc(NC(=O)CNCC(c2ccccc2)N(C)C)cc1 (stereo unspecified)	4%	-6%	-16%	19µM*	-18
CN(C)c1ccc(/C=C(\C#N)C(=O)Nc2nc3c(s2)CCN(Cc2ccccc2)C3)cc1	6%	-26%	4.5µM*	20%	nt
Cc1c(Cl)cccc1-n1nnc(-c2nc(-c3ccc4c(c3)OCO4)no2)c1C	nt	nt	-25%	nt	nt
Cc1ccc(NC(=O)CSc2nc3ccccc3c3nc(CCn4c(C)nc5ccccc54)nn23)cc1F	nt	nt	-29%	nt	nt
COc1ccccc1OCCn1c(=S)[nH]c2ccccc21	2%	-23%	-36%	?	1
CC(C)(C)c1csc(NC(=O)CCS(=O)(=O)c2ccc(F)cc2)n1	nt	20%	-24%	1%	4
Oc1[nH]c2ccccc2c1N=Nc1ccccc1	?	-3%	28µM*	?	25
COCCN1C=C2C(=O)C(C)(OC(=O)CCC(=O)OC)C(=O)C(Br)=C2C=C1c1ccc(OC)cc1 (stereo unspecified)	nt	2%	25µM*	?	-23
COc1cc(OC)c(NC(=O)c2nn(-c3ccc(C)cc3)c(=O)c3c2c2ccccc2n3C)cc1Cl	nt	nt	-13%	nt	nt
